# Data from ChEMBL document CHEMBL4513216, “Probing the Open Global Health Chemical Diversity Library for Multistage-Active Starting Points for Next-Generation Antimalarials” (ACS Infect Dis, 2020).
# The whole screen tested about 65,000 compounds, of which about 2,100 (3.2%) showed an effect of 50% or more. The median lay at about -52%. The sample as a whole holds a higher share of strong results than the screen did.
# System: Plasmodium falciparum
# Experiment: Screen against P. falciparum Asexual Blood Stage (ABS), at 5uM
# Assay type: functional, Dd2
# Conditions: tested at 5 uM
row,SMILES,INHIBITION
1,O=S(=O)(c1ccc(-c2cnco2)cc1)N1CCCC(O)(CO)CC1 (centres undefined),-40.8%
2,Cc1ccc(N2C[C@H]3CCC[C@@H](CN(C)C)[C@H]3C2)nn1,-54.9%
3,COc1c(CNC2CCc3ccccc32)c(C(C)C)nn1C (centres undefined),62.5%
4,CC(C)N1[C@H](Cn2cccn2)C[C@@H]2CN(Cc3ccoc3)CC[C@@H]21,40.6%
5,COc1ccccc1C1(CNc2nnc(C)c(C)c2C#N)CCCC1,58.4%
6,O=C1CC(c2ccccc2)c2cnn(C3CCCC3)c2N1 (centres undefined),-173%
7,Cc1noc(C2CCN(C(=O)c3ccc(C(F)(F)F)nc3)CC2)n1,57%
8,OC[C@H]1CN(Cc2c(Cl)cncc2Cl)C[C@H]1CN1CCOCC1,-53.1%
9,COc1ccccc1N1CCC(CNCc2cccc(C#N)c2)C1 (centres undefined),3.2%
10,CN(Cc1n[nH]c2c1CCC2)c1nc(C2CCCC2)nc2c1CNC2,2.51%
11,c1cc(-c2c[nH]nc2C2CCCCC2)nc(N2CCCCCC2)n1,1.32%
12,CC(C)[C@@H]1CN(CCCOc2ccc(F)cc2)C[C@H]1NS(C)(=O)=O,53.7%
13,CSc1ccc(CN2CCCC3(CNC(=O)c4ccccc4O3)C2)cc1 (centres undefined),-85.7%
14,Clc1ccc(CNc2cnn(CCN3CCOCC3)c2)cc1Cl,-55.6%
15,CN1CCO[C@H]2CN(S(=O)(=O)c3ccc(C#N)cc3)C[C@H]21,-81.8%
16,COc1nc2ccn(CCc3cnccn3)c(=O)c2cc1C#N,-11.9%
17,O=C(Cc1ccsc1)N1CCC(c2noc(-c3cccnc3)n2)CC1,-53.4%
18,CCOCC(=O)NCc1cc(Br)ccc1OC(F)F,-119%
19,CNC(=O)CN1CCCC12CCN(C(=O)c1ccoc1)CC2,53.1%
20,COCCN1CCOCC12CCN(C(=O)c1c[nH]c3ccccc13)CC2,-122%
21,CN(C)CC(=O)N1CC2(CCN(C(=O)Nc3ccccc3)C2)C1,50%
22,Cc1cc2c(cc1Cl)C=CC1(CCN(C(=O)N3CCOCC3)CC1)O2,-24%
23,COc1nc2ccn(CCc3scnc3C)c(=O)c2cc1C#N,-31.6%
24,COc1cccc(CN2CCCC(Nc3cccc(F)c3)C2)c1O (centres undefined),67.3%
25,Cc1cc(NC(=O)NCC(O)c2ccc(F)cc2)n(C)n1 (centres undefined),18.3%
26,O=C(CCN1CCCC1)N1CC[C@@H](c2ccc3ccccc3c2)[C@H](O)C1,65.1%
27,Cc1csc(CNCC(C)c2nc3ccccc3o2)n1 (centres undefined),-27.8%

row,SMILES,INHIBITION
1,OC1(CNCCN2CCc3ccccc32)CNCCOC1 (centres undefined),-0.439%
2,Cc1nccn1CCC1CCCCN1Cc1ccc(O)cc1Cl (centres undefined),24.6%
3,N[C@@H](C(=O)N1CCN(c2ccccc2Cl)C(=O)C1)c1ccccc1,-17.6%
4,Cc1nccn1CCC1CCCCN1Cc1cccc(CCN)c1 (centres undefined),59.8%
5,Cc1cccc(C(=O)N2C[C@@H]3OCCN(CCN4CCCC4)[C@@H]3C2)n1,-112%
6,c1ccc(OCCNC2CCN(c3ncccn3)CC2)cc1,-15.2%
7,Cc1cc(C)n(C2CN(Cc3ccccn3)C2)n1,-90.2%
8,COc1ccccc1C(=O)N1CC(=O)N(C2CCCCC2)CC(O)C1 (centres undefined),-37%
9,CN(Cc1nccn1C)C1CCCN(CCCc2ccccc2)C1 (centres undefined),63.9%
10,CN(C)CC(=O)N1CC2(CCN(S(=O)(=O)c3ccccc3)C2)C1,-21%
11,Cc1cc(NC(=O)NC(C)CN2CCN(c3ccccc3)CC2)on1 (centres undefined),59.6%
12,CC(C)(C)NS(=O)(=O)c1ccccc1CNCc1ccccc1,43.3%
13,CCN(C)C(=O)CCN(C)Cc1cnc(C)s1,-125%
14,COc1cccc(COCC(=O)N2CCCC2Cn2cccn2)c1 (centres undefined),-10.1%
15,CN(C)[C@@H]1CO[C@H](CNC(=O)Nc2ccccc2)[C@H]1O,-60.7%
16,COCCC1CN(c2nc(-c3ccccc3)nc3c2CCNC3)CCO1 (centres undefined),-21.7%
17,CN(Cc1nnc(C2CC2)n1C)S(=O)(=O)c1ccccc1C#N,-108%
18,CCOCCN1CCN(C=C2NN=C(c3occc3C)O2)CC1,-7.75%
19,c1cnnc(N2CCCC2CNCCc2cccs2)c1 (centres undefined),40%
20,CN(C)CC(=O)N1CCCC1c1cncc(Oc2ccc(F)cc2)n1 (centres undefined),61.2%
21,COC(=O)N1CCCCC1C(=O)N1CCN(c2cccnc2)CC1 (centres undefined),-87.5%
22,CCN1CCN(c2ccc(F)cc2C(C)NCc2noc(C)n2)CC1 (centres undefined),53.9%
23,CC(=O)Nc1ccc(C(=O)N(C)Cc2ccc(F)cc2F)s1,-10.9%
24,CCn1cc(CNc2ccc3nccnc3c2)cn1,-14.1%
25,N#Cc1cc(C#N)c(SCC(=O)NCc2ccc(F)cc2)nc1N,-74.4%
26,CC(=O)NCC(=O)N1CCn2cc(CN3CCCCC3)nc2C1,-144%
27,Cc1nn(C)c(N2CCOCC2)c1CNCc1ccnc(N(C)C)c1,-24.8%
